# Records with an inconclusive call do not appear. Activity calls are given as the source filed them. Calls come from the whole dose curve; as a rule, active = well fitted cell-killing curve with a large enough effect in the repeat runs; inconclusive = weak or mixed curves, or effect the other way; inactive = no such curve, though single readings can be large or run the other way.
# Assay: qHTS assay for small molecule activators of the heat shock response signaling pathway - cell viability counter screen (AID 743209); note: nearly all actives have a fitted effect of over 50% in size
# Settings: HSE-bla HeLa viability, CellTiter-Glo luminescence, 5 h; series mostly up to 62.6 µM
# Text: U.S. Tox21 Program National Center for Advancing Translational Sciences [NCATS] NIH Chemical Genomics Center [NCGC] U.S. Environmental Protection Agency [EPA] National Institutes of Environmental Health Sciences [NIEHS] National Toxicology Program [NTP] U.S. Food and Drug Administration [FDA] Tox21 Assay Overview: Various chemicals, environmental and physiological stress conditions may lead to the activation of heat shock response/ unfolded protein response (HSR/UPR). There are three heat shock transcription factors (HSFs) (HSF-1, -2, and -4) mediating transcriptional regulation of the human HSR. To identify the compounds that activate HSR signaling, HSE-bla HeLa cell line (Invitrogen, Carlsbad, CA, USA) containing a beta-lactamase reporter gene under the control of the heat shock response elements was used to screen Tox21 10K compound library. The cytotoxicity of the Tox21 compound library against the HSE-bla HeLa cell line was tested in parallel by measuring the cell viability using CellTiter-Glo assay (Promega, Madison, WI) in the same wells.
# Tox21 Assay Protocol Summary: The CellSensor HSE-bla HeLa cells (Invitrogen, Carlsbad, CA, USA) were dispensed at 1500 cells/6uL/well into 1536-well black wall/clear bottom plates using a Multidrop combi (Thermo Fisher Scientific, Waltham, MA) dispenser. After the assay plates were incubated at 37 C and 5% CO2 overnight, 23 nL of compounds dissolved in DMSO, positive controls or DMSO only was transferred to the assay plate by a Pintool station (Kalypsys, San Diego, CA). The plates were incubated at 37 C for 5 h. After 1 uL of LiveBLAzerTM B/G FRET substrate was added using a Flying Reagent Dispenser (FRD, Beckman Coulter, Indianapolis, IN, USA), the plates were incubated at room temperature for 2.5 h, and fluorescence intensity was measured by an Envision plate reader (PerkinElmer, Shelton, CT). For cell viability readout that measures cytotoxicity, 3 ul/well of CellTiter-Glo reagent was added into the assay plates using a FRD. After 30 min incubation at room temperature, the luminescence intensity in the plates was measured using a ViewLux (PerkinElmer) plate reader.
# % is set by controls: 0 for no effect and ±100 for the full control effect.
SMILES,outcome,"activity change, negative = cytotoxicity"
[K+],inactive,–
[Ca+2],inactive,–
CC1=C(C/C=C(\C)CCC[C@H](C)CCC[C@H](C)CCCC(C)C)C(=O)c2ccccc2C1=O,inactive,–
C[C@@H]1CCC[C@H](C)N1,inactive,–
CN1[C@@H]2CC[C@H]1CC(OC(=O)C(O)c1ccccc1)C2 (stereo not given in full),inactive,–
O=C(O)c1cn(C2CC2)c2cc(N3CCNCC3)c(F)cc2c1=O,inactive,–
Cc1nc(C2CCCCC2)c(-c2ccc(S(N)(=O)=O)c(F)c2)o1,inactive,–
O=CN(CCO)CCO,inactive,–
CCOc1ccccc1OCC,inactive,–
C[N+]1(CC2COC(c3ccccc3)(c3ccccc3)O2)CCCCC1 (stereo not given),inactive,–
CO[Si](C)(OC)c1ccccc1,inactive,–
CC(C)(N)C#N,inactive,–
Cc1ccc(-c2ncc(Cl)cc2-c2ccc(S(C)(=O)=O)cc2)cn1,inactive,–
CC(CC=O)CC(C)(C)C (stereo not given),inactive,–
CN(C)C(=O)Oc1cccc([N+](C)(C)C)c1,inactive,–
CCN(CC#N)c1cccc(C)c1,inactive,–
COC(=O)C1=C(C)NC(C)=C(C(=O)OC(C)C)C1c1cccc2nonc12 (stereo not given),inactive,–
CN(C)CCCCCCN(C)C,inactive,–
CCN[C@H]1C[C@H](C)S(=O)(=O)c2sc(S(N)(=O)=O)cc21,inactive,–
CCCOC(=O)CC,inactive,–

SMILES,outcome,"activity change, negative = cytotoxicity"
FB(F)F,inactive,–
CC1=NN(c2cccc(S(=O)(=O)O)c2)C(=O)C1,inactive,–
COc1cc(C)nc(-n2nc(C)cc2OC)n1,inactive,–
CN(C)[C@@H]1C(=O)C(C(=O)NCN2CCCC2)=C(O)[C@@]2(O)C(=O)C3=C(O)c4c(O)cccc4[C@@](C)(O)C3C[C@@H]12 (stereo not given in full),inactive,–
Cc1ncc(COP(=O)(O)O)c(C=O)c1O,inactive,–
COc1cccc(OC)c1C(=O)N[C@@H]1C(=O)N2[C@@H]1SC(C)(C)[C@@H]2C(=O)O,inactive,–
Cc1cc(C)c(N=Nc2c(O)c(S(=O)(=O)O)cc3cc(S(=O)(=O)O)ccc23)cc1C,–,-2.28% [at 5.95 µM] (inactive)
NC(=O)N[C@@H](CCC(=O)O)C(=O)O,inactive,–
Cc1nc2ccc(CN(C)c3ccc(C(=O)N[C@@H](CCC(=O)O)C(=O)O)s3)cc2c(=O)[nH]1,inactive,–
CC(=O)N[C@H]1[C@H]([C@H](O)[C@H](O)CO)OC(C(=O)O)=C[C@@H]1N=C(N)N,inactive,–
c1ccc(CCc2ccccc2)cc1,inactive,–
N[C@@H](CCC(=O)O)C(=O)O,inactive,–
CCCCCCCCCC[N+](C)(C)[O-],inactive,–
N[C@H](C(=O)O)[C@@H](O)c1ccc(O)c(O)c1,inactive,–
CCC(C)(CCCC(C)C)OC(C)=O (stereo not given),inactive,–
Clc1cc(Cl)c(Cl)nc1Cl,inactive,–
Cc1cccc(C)c1NC(=O)CC12CCCN1CCC2,inactive,–
CCC(=O)OCc1ccccc1,inactive,–
CC12CCC(C(=O)C1=O)C2(C)C (stereo not given),inactive,–
Cc1ccccc1N=C(N)N=C(N)N,inactive,–

# Reference: PubChem BioAssay (Tox21)
